Bioassay records (PubChem)
Rab9 prom act = activates the Rab9 promoter | Huh7 Rab9 promoter-luciferase reporter, luminescence, 24 h | Potency, µM (doses to about 9.22 µM), for the others: at the highest dose activation, negative = inhibition, hits mostly activators | actives 2.8% (n = 320,000) | AID 485297; also: % of control where 0% means no effect; nearly all actives have a fitted effect of over 60% in size
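Cell-based reporter: Huh7 stable for Rab9 promoter-driven luciferase, plated in reduced-serum medium with 10% FBS at 1500 cells/well, compound-treated 24 h at 37 °C, luminescence read after 10 min reagent.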
FLuc counter = counter-screen for miR-21 project: firefly luciferase inhibitors or activators; purified FLuc, Km substrates, luminescence inhibition; Potency, µM (titrated, usually from 57.5 µM), for the others: top-dose activity change, negative = inhibition, usual class: inhibitors; AID 588342; actives 6.9% (n = 360,000); P08659;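 also: plate controls were vehicle for no effect and reference inhibitor for full effect; nearly all actives have a fitted effect of over 55% in size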
Target sequence (P08659 whole entry, looked up): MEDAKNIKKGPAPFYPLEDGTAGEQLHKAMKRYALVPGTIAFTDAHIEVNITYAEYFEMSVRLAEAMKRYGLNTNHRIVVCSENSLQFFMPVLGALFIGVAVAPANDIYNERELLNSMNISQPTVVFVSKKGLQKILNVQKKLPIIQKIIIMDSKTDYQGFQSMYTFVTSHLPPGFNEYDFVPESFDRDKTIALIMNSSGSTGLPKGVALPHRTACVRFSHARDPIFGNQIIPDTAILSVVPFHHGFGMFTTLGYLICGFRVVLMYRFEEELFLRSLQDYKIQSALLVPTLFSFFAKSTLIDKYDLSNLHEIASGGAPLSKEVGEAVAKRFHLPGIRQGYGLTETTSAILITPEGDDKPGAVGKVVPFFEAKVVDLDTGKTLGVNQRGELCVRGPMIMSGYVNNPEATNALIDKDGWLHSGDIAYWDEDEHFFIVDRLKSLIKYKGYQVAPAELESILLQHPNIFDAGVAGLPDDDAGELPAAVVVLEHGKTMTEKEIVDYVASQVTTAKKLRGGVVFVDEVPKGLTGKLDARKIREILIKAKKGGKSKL
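Purified P. pyralis luciferase, 10 nM final, with Km-level 10 uM D-luciferin and 10 uM ATP in 50 mM Tris acetate pH 7.5, 10 mM Mg acetate, 0.01% Tween-20, 0.05% BSA; 6-point qHTS titration about 60 µM downward; luminescence read.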
SMN2 splice up = SMN2 splice variant enhancement. HEK293 SMN2-luciferase splicing reporter, luminescence, 30-36 h. Potency, µM (highest dose often 46.1 µM), for the others: at the highest dose activity change, positive = activation, actives largely listed as activators. actives 2.8% (n = 210,000). AID 1458; also: % of control where 0% means no effect; nearly all actives have a fitted effect of over 55% in size
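qHTS luciferase splicing reporter: luminescence rises when SMN2 exon 7 is included in transfected HEK293 cells. Compound exposure lasted 30-36 h at 37C, with 4.5 mM final sodium butyrate as control, followed by a ONE-Glo read.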
NPC1 prom act = activators of NPC1 promoter. Huh7 NPC1 promoter luciferase reporter, 24 h. Potency, µM (series often up to 9.22 µM), without a hit: at the top dose activation, actives largely listed as activators. actives 2.4% (n = 320,000). AID 485313; also: % of control where 0% means no effect; nearly all actives have a fitted effect of over 60% in size
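Stable NPC1-promoter luciferase Huh7 line; cpd (DMSO) 24 h, 37 °C, 5% CO2; Amplite luciferase reagent 10 min RT; luminescence readout. qHTS format.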
ELG1 genotoxic = inducers of genotoxicity in HEK293T ELG1-luciferase cells; HEK293T ELG1-luciferase reporter, luminescence, 16 h; Potency, µM (series often up to 46 µM), for inactives: top-dose activity change, positive = activation, usual class: activators; actives 1.3% (n = 330,000); AID 504466; also: % of control where 0% means no effect; nearly all actives have a fitted effect of over 60% in size
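Reporter readout depends on ELG1 protein level, which increases with genetic stress. After 16 hr compound exposure at 37 °C, luciferase activity was quantified using ONE-Glo.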
ELG1 repair inh = inhibitors of ELG1-dependent DNA repair in HEK293T cells; HEK293T ELG1-luciferase reporter, luminescence, 16 h; DNA damage induced by 5-fluorouridine; Potency, µM (series often up to 46.1 µM), for the others: at the top dose activity change, negative = inhibition, usual class: inhibitors; actives 2.3% (n = 330,000); AID 504467; also: % is scaled to controls: 0 for no effect and ±100 for the full control effect; nearly all actives have a fitted effect of over 55% in size
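Luminescence from the luciferase reporter, measured 30 min after ONE-Glo reagent at room temperature, was the read-out. Beforehand, 2,000 cells per well were exposed for 16 hr at 37 °C to 5-fluorouridine together with compound or vehicle.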
The depositor's hits bear a star; ? = inconclusive; nt = no result given; ! = not active in a repeat; [ ] = dose if it differs, or a comment. Hits are enriched below; roughly 9.4% of the tested compounds scored in any of these assays. Calls follow the shape of the dose curve; as a rule, active = well fitted curve in the direction sought with a large enough effect; inconclusive = small, poorly fitted or top-dose-only effect, or another doubt; inactive = no such curve, though single readings can be large; an effect the other way counts as inactive or inconclusive. Potency is read from the fitted curve at half-maximal effect.

SMILES	Rab9 prom act	FLuc counter	SMN2 splice up	NPC1 prom act	ELG1 genotoxic	ELG1 repair inh
C=CCOc1ccc(C=Nc2ccc(OC)cc2)c(O)c1	-11%	8.5µM*	nt	0%	1%	-14%
COc1ccccc1CNC(=O)c1ccccc1C(=O)NC(CC(C)C)C(=O)NCc1ccccc1OC (stereo not given)	4%	0%	nt	-4%	-3%[9.26 µM]	21µM*
O=C(Nc1ccc2nc(SCC(=O)N3CCOCC3)sc2c1)c1ccc(F)cc1	nt	21µM*	nt	nt	nt	nt
O=C(CS(=O)(=O)c1ccccc1)c1cc2ccccc2oc1=O	-1%	1.5µM*	nt	1%	5%	3%
Cn1c2ccccc2c(=O)c2cc(C#Cc3ccc(N)cc3)ccc21	?	6µM*	nt	?	6%	?
C(=C/c1nccc2c1[nH]c1ccccc12)/c1ccc2c(c1)OCO2	27%	3µM*	11%	?	?	?
Cc1noc(C)c1CSCC(=O)N1CCN(c2ccc(F)cc2)CC1	-7%	1%	-63%	0%	-14%	11µM*
CCC(Cn1nnc2ccccc2c1=O)NC(=O)Nc1cc(Cl)ccc1OC (stereo not given)	nt	-8%	6%	nt	nt	nt
CN(C)c1ccc(/C=C(\Cl)c2nc3ccccc3s2)cc1	1µM*	1.2µM*	-111%	2.5µM*	?	?
Cc1ccc2nc(/C(C#N)=C/c3ccc(O)c(O)c3)[nH]c2c1	?	19µM*	nt	-1%	?	?
CN(C(=O)c1nn(C)c2c1COc1ccccc1-2)c1cccc(C(F)(F)F)c1	nt	4%	nt	nt	nt	nt
O=C(NNC(=S)NC1CCCCC1)c1ccc(Cl)s1	?	?	13µM*	27%	-2%	0%
C[n+]1c2n(c3ccccc31)N=C(c1ccccc1)CS2	-15%	-5%	-71%	-17%	-14%	5.8µM*!
Nc1nn(-c2ccccc2)nc1C(=O)OCc1ccccc1	18%	15µM*	30%	13%	?	?
CC(C)c1ccc(Nc2c(-c3ccccn3)nc3ccccn23)cc1	nt	-2%	-5%	nt	nt	nt
CCN(Cc1nc(-c2ccc(OC)cc2)oc1C)S(=O)(=O)c1ccc(Cl)cc1	nt	1%	nt	nt	nt	nt
C=CCOc1ccc2nc(NC(=O)OC)[nH]c2c1	-2%	?	11µM*	7%	9.2µM*	?
CCOC(=O)c1cc(-c2ccc(OC)cc2)n(CCC(=O)NCc2ccccc2OC)c1C	nt	-6%	nt	nt	nt	nt
CCc1ccccc1NC(=O)CN1CCN(C(=O)c2ccc(OCc3cn4ccccc4n3)cc2)CC1	-1%	-2%	nt	-2%	-3%	6.5µM*
COc1ccc(C(=O)Nc2ccc(C3=NNC(=O)CC3C)cc2NC(=O)c2ccc(OC)cc2)cc1 (stereo not given)	3%	-2%	?	-6%	-13%	16µM*
COc1ccccc1C(=O)Nc1nnc(-c2ccco2)s1	?	2.7µM*	11µM*	0%	1.6µM*	?
CCCn1c(C)nc2c(N3CCOCC3)nc(C)nc21	nt	nt	-23%	nt	nt	nt
CN1CCN(c2ccc(NC(=O)C(C)(c3ccccc3)c3ccccc3)cc2)CC1	0%	1%	nt	-5%	-3%	0%
COc1cccc(CNC(=O)c2ccc(-c3nc(COc4ccccc4)c(C)o3)cc2)c1	nt	-8%	nt	nt	nt	nt
CCOC(=O)c1ccc(NC(=O)Nc2ccccn2)cc1	1.3µM*	2.7µM*	nt	2.5µM*	?	?
SMILES	Rab9 prom act	FLuc counter	SMN2 splice up	NPC1 prom act	ELG1 genotoxic	ELG1 repair inh
O=C(Nc1nc(-c2ccccc2)cs1)c1cccs1	3.5µM*	8.5µM*	nt	?	4%	?
O=[N+]([O-])c1ccccc1S(=O)(=O)Nc1ccc(-c2ccc(N3CCOCC3)nn2)cc1	19%	?	nt	17%	3%	?
COc1cccc(-c2nnn(CC(C)=O)n2)c1	2.5µM*	6.7µM*	13µM*	2.8µM*	?	?
COc1ccc(OC)c(-c2nc3c(C#N)c[nH]n3c2NC2CCCCC2)c1	nt	-13%	nt	nt	nt	nt
CC/C(=N\OC(=O)c1ccc(OC(C)C)cc1)c1ccc(C)cc1	-1%	?	6%	1%	11%	7%
Cn1cc(C(=O)NCCc2ccc(Cl)cc2)c(=O)c2cc(S(=O)(=O)N3CCOCC3)ccc21	nt	-1%	-3%	nt	nt	nt
Clc1cccc(-c2nnc(-c3ccno3)o2)c1	0%	-5%	nt	-1%	5%	10%
COc1cc(-c2nc3cnccn3c2Nc2ccccc2)ccc1O	-7%	-9%	14µM*	-7%	6%	?
CN1CCN(/N=C/c2ccc(Cl)c(Cl)c2)CC1	?	19µM*	13µM*	?	?	?
CCNc1nc(OC)nc(Oc2ccc(=O)[nH]n2)n1	nt	-6%	10%	nt	nt	nt
O=C(N/N=C/c1ccccc1F)c1ccccc1OCc1ccccc1	-19%	17µM*	nt	-23%	-12%	?
CCOC(=O)N1CCN(C(=O)CSc2nnc(-c3cccs3)o2)CC1	-3%	-2%	-2%	0%	-5%	0%
O=C(N/N=C/c1ccc2c(c1)OCO2)c1cccc(NC(=O)c2ccccc2Cl)c1	25%	2.7µM*	nt	-13%	?	?
O=C1C(C=NCCCN2CCOCC2)=C(O)c2ccccc21	4%	?	-9%	-5%	15%	?
COc1ccccc1CCNC(=O)C(C)Sc1nc(-c2ccccc2)cc(C(F)(F)F)n1 (stereo not given)	nt	0%	2%	nt	nt	nt
CC(=O)Nc1cc(C(=O)OCC(=O)c2ccccc2)ccc1C	4.5µM*	19µM*	10µM*	3.2µM*	15µM*	?
Cc1ccc(C)c(N2CCN(C(=O)C3CCN(S(=O)(=O)c4cn(C)cn4)CC3)CC2)c1	nt	-8%	nt	nt	nt	nt
O=C(O)c1cc(N/N=C/c2ccncc2)ccc1Cl	20%	9.5µM*	nt	18%	0%	-4%
O=C(Oc1ccc2c3c(c(=O)oc2c1)CCCC3)c1cccs1	-3%	17µM*	-10%	-4%	2%	10%
COC(=O)c1c(/N=C/N(C)C)sc2c1CCN(c1ncc(C(F)(F)F)cc1Cl)C2	-1%	5%	7%	1%	-9%	18µM*
Cc1cccc(N2CCN(C(=O)c3cn(C)c(=O)c4c3c3ccccc3n4C)CC2)c1C	-5%	1%	-9%	-4%	-14%	23µM*
